DT40 TDP1 no CPT: qHTS for Inhibitors of human tyrosyl-DNA phosphodiesterase 1 (TDP1): qHTS in cells in absence of CPT | AID 686978, 2013 | hit rate 15% among 420,000 | DT40 Tdp1-/- hTDP1 cells, no CPT, ATP luminescence, 48 h | Potency, µM (doses to about 46.2 µM), for inactives: at the top dose activity change, negative = growth inhibition, usual class: inhibitors; note: potency is the fitted concentration of half-maximal effect; nearly all actives have a fitted effect of over 55% in size
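DT40 Tdp1-/-;hTDP1 cells, no CPT (DMSO vehicle only), 400 cells/well; compounds pin-transferred; ≥48 hr, 37 °C; CellTiter-Glo 30 min RT dark, luminescence read.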
DT40 TDP1 CPT: qHTS for Inhibitors of human tyrosyl-DNA phosphodiesterase 1 (TDP1): qHTS in cells in presence of CPT; chicken DT40 Tdp1-/-;hTDP1 cells + 20 nM CPT, ATP luminescence, 48 h; Potency, µM (series often up to 46.2 µM), without a hit: at the highest dose activity change, negative = growth inhibition, most hits filed as inhibitors; hit rate 12% among 420,000; note: potency is the fitted concentration of half-maximal effect; nearly all actives have a fitted effect of over 55% in size
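Chicken DT40 Tdp1-/- cells complemented with human TDP1, 400 cells/well, exposed to compounds plus 20 nM camptothecin for at least 48 h at 37 C; viability read as ATP content by CellTiter-Glo luminescence.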
HT1080-NT tox: qHTS for induction of synthetic lethality in tumor cells producing 2HG: qHTS for the HT-1080-NT fibrosarcoma cell line. HT-1080-NT fibrosarcoma viability, CellTiter-Glo ATP luminescence, 48 h. Potency, µM (top dose mostly 46.1 µM), inactives show at the top dose activity, negative = less viability, usual class: cytotoxic. hit rate 1.6% among 360,000. AID 686970, 2013;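 note: NT is the 2HG producing partner of a matched IDH1 knockdown line; potency is the fitted concentration of half-maximal effect; 0% = DMSO-treated cells and -100% = media-only wells without cells; nearly all actives have a fitted effect of over 55% in size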
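A 48-hour cytotoxicity screen used HT-1080-NT cells plated 2 hours before compound delivery. ATP-based CellTiter-Glo luminescence measured viability, normalized to DMSO and no-cell controls.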
IL1B secr inh: qHTS for Inhibitors of Inflammasome Signaling: IL-1-beta AlphaLISA Primary Screen. hit rate 4.7% among 360,000. activity change, % at 57.5 µM. THP-1 LPS/ATP IL-1B secretion, AlphaLISA, 16 h; hits give low values; in the data active = activity change below about -50%; inconclusive = mostly about -30% to -49%
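Secreted IL-1B measured by AlphaLISA bead assay after 16 h compound exposure of THP-1 cells; compounds (final up to 57.5 uM) added 1 h before LPS (250 ng/mL) and ATP (1.25 mM) stimulation; lower signal means less secretion.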
HT1080 IDH1KD tx: qHTS for induction of synthetic lethality in tumor cells producing 2HG: qHTS for the HT-1080-IDH1KD cell line | HT-1080 IDH1 knockdown viability, ATP luminescence, 48 h | Potency, µM (series often up to 46.1 µM), without a hit: at the top dose activity, negative = toxicity, usual class: cytotoxic | hit rate 2% among 360,000 | AID 686971, 2013;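 note: potency is the fitted concentration of half-maximal effect; 0% = DMSO wells and -100% = cell-free medium wells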
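% activity derives from luminescence (CellTiter-Glo), normalised to DMSO and no-cell wells. HT-1080-IDH1KD cells, 750/well, had 48 h compound exposure at 37 °C.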
An asterisk follows results filed as active; i = inactive; ? = inconclusive; nt = no result given; [ ] = remark or other dose. Rows were chosen to be rich in hits. Some 19% of all compounds tested hit in one or more screens of this group. Unless noted, calls come from the whole dose curve; as a rule, active = well fitted curve in the direction sought with a large enough effect; inconclusive = small, poorly fitted or top-dose-only effect, or another doubt; inactive = no such curve, though single readings can be large; an effect the other way counts as inactive or inconclusive. Unless noted, % is set by controls: 0 for no effect and ±100 for the full control effect.

SMILES	DT40 TDP1 no CPT	DT40 TDP1 CPT	HT1080-NT tox	IL1B secr inh	HT1080 IDH1KD tx
FC(F)(F)Oc1ccccc1C(c1nnnn1Cc1ccccc1)N1CCN(C/C=C/c2ccccc2)CC1 (stereo not drawn)	?	?	-18.4%	-55.3*	-16.1%
O=C1N[C@@H](c2ccccc2)COC(=O)[C@@H](Cc2ccc(F)cc2)CC/C=C/C[C@H]1CC(=O)N(CCO)Cc1ccccc1	9.2µM*	11.6µM*	?	?	?
CCn1c2ccc(Cl)cc2c2nc3ccccc3nc21	?	-25.4%	-25.4%	-6.3	-15.8%
CCc1c(-c2ccc(Cl)cc2)ncn1Cc1cccc(-c2ccccc2)c1	7.31µM*	6.51µM*	?	-17.7	?
CC(C)CCNC(=O)CN1C(=O)NC(c2ccccc2)(c2ccccc2)C1=O	?	-10.0%	-8.9%	-24.5	-2.4%
O=C(O)CSc1nc2ccccc2s1	16.4%	14.2%	1.0%	14.5	1.5%
Cc1cccc2c(N=O)c(O)[nH]c12	?	?	-9.8%	?	-2.3%
COCc1cc(CN2CCCC2)c(O)c2ncccc12	0.82µM*	0.651µM*	1.12µM*	100.7	0.631µM*
COc1ccc2[nH]c(O)c(N=O)c2c1	-24.6%	-12.8%	10.3%	-26.2	14.4%
CCN(CC)S(=O)(=O)c1ccc(NC(=O)c2ccc(N3CCCC3=O)cc2)cc1	?	?	?	-1.6	-15.7%
CCCc1nc2ccc(Br)cn2c1Cc1ccccc1	2.91µM*	4.61µM*	-14.3%	-6.6	-21.0%
Cc1nnc(Sc2cc(NCCCO)c([N+](=O)[O-])c3nonc23)s1	2.06µM*	1.46µM*	16.4µM*	-105.3*	16.4µM*
CCOC(=O)COc1ccc(S(=O)(=O)NCc2ccncc2)cc1	?	?	?	-27.3	?
Cc1c(CN(C)C)c2c(n1Cc1ccccc1)C(=O)c1ccc(Br)cc1-2	?	?	18.4µM*	-68.2*	?
CCc1ccc(S(=O)(=O)c2nnn3c2nc(Nc2cc(OC)ccc2OC)c2sccc23)cc1	-10.7%	-12.4%	nt	nt	nt
Cc1cccc(NC(=O)c2cc(-c3cccnc3)nc3c(C)cccc23)n1	14.6µM*	?	?	i	?
Cc1c(C(=O)NCC2Cc3cccc(-c4cncnc4)c3O2)c(-c2ccccc2)nn1-c1ccccc1 (stereo not drawn)	-15.9%	-8.2%[9.04 µM]	nt	nt	nt
CCOC(=O)CNC(=O)Cn1c(C)cc2ccccc2c1=O	1.0%	-28.7%	8.3%	-65.3*	9.8%
CCN(CC)CCN1C2=C(C(=O)CC(C)(C)C2)C(c2cccc(F)c2)C2=C1CC(C)(C)CC2=O	?	-28.3%	-0.8%	0.8	-11.7%
COc1cccc(-c2nccc(-n3ccnc3)n2)c1	?	9.0%	nt	nt	nt
Cc1c(C(=O)N/N=C/C(C)C)[nH]c2c([N+](=O)[O-])cccc12	23.1µM*	3.7%	?	79.7	2.59µM*
CCCCC(=O)N(C)c1c(CC)nc2c(OCC=C(C)C)cccn12	20.6µM*	?	?	41.1	?
COc1ccc(C(=O)CCC(=O)O)c2ccccc12	-9.6%	1.1%	nt	nt	nt
Cc1cc(C(=O)NCCN2CCOCC2)ccc1[N+](=O)[O-]	-7.2%	-2.9%	12.3%	13.6	5.1%
COc1ccc(C(=O)NCCCN2CCN(CCCNC(=O)c3ccc(OC)c(OC)c3)CC2)cc1OC	-19.7%	23.1%	10.5%	4.5	13.9%
SMILES	DT40 TDP1 no CPT	DT40 TDP1 CPT	HT1080-NT tox	IL1B secr inh	HT1080 IDH1KD tx
COc1ccccc1OCCNC(=O)c1ccc(NC(=O)CC2SC(N3CCCC3)=NC2=O)cc1 (stereo not drawn)	-7.5%	-3.5%	11.0%	8.1	12.6%
CC(CC(=O)N(CCC1=CCCCC1)c1c(N)n(Cc2ccccc2)c(=O)[nH]c1=O)c1ccccc1 (stereo not drawn)	16.4µM*	25.9µM*	?	13.5	?
COCc1cc(S(=O)c2ccc(Cl)cc2)nc(C)n1 (stereo not drawn)	2.91µM*	4.61µM*	?	-8.7	?
CCC1NC(=O)c2cccnc2-n2c1nc1ccc(OC)cc1c2=O (stereo not drawn)	-16.3%	17.9%	0.1%	0.0	6.5%
CC1(CCC(=O)N2CCCC(Nc3ccc(F)cc3)C2)CC1 (stereo not drawn)	-11.1%	-12.1%	-2.8%	19.4	-8.1%
COc1cccc(NC(=S)N(CCc2c(C)[nH]c3ccccc23)Cc2cccs2)c1	16.4µM*	?	-29.3%	-20.0	?
COc1ccc(C(=O)/C=C/c2cn(CC(O)CN3CCN(C)CC3)c3ccccc23)cc1OC (stereo not drawn)	?	?	16.4µM*	nt	14.6µM*
COc1ccc(C2CC(=O)Nc3c2c(C)nn3-c2nncc(-c3ccc(C)cc3)n2)c(OC)c1OC (stereo not drawn)	6.51µM*	11.6µM*	nt	nt	nt
COCCNC(=S)N(CCc1c(C)[nH]c2ccc(Cl)cc12)Cc1cccs1	?	?	20.6µM*	-92.3*	?
COc1ccc(CNC(=O)COC(=O)[C@H](Cc2c[nH]c3ccccc23)NC(=O)c2cccs2)cc1	?	?	17.7%	-92.6*	13.7%
COc1ccc(C(=O)N/N=C/c2c[nH]c3ccccc23)cc1	2.0%	0.4%	0.0%	-4.6	0.8%
COc1ccccc1NC(=O)C1CCN(C(=O)c2sc3nc[nH]c(=O)c3c2C)CC1	-11.6%	-9.2%	nt	nt	nt
Cc1ccc(C)c(CNc2ccc(S(=O)(=O)N3CCCCC3)cc2)c1	20.6µM*	14.6µM*	-27.1%	-15.0	-7.3%
CC(=O)N1CCc2c(sc3c2c(=O)n(-c2ccccc2)c(=O)n3CC(=O)c2ccc(F)cc2)C1	?	-4.4%	nt	nt	nt
Cc1ccc(NC(=O)N(Cc2cn(C)c3ccccc23)C2CCCCC2)cc1C	5.17µM*	5.8µM*	nt	nt	nt
CCOC(=O)C1CCCN(C(=O)Cn2ncc3c(C)n(Cc4ccccc4F)c(C)c3c2=O)C1 (stereo not drawn)	18.4µM*	25.9µM*	nt	nt	nt
CCN(CC)CCn1c(=N)n(CC(=O)c2ccc(C)cc2)c2ccccc21	13µM*	16.4µM*	-25.4%	-58.5*	?
CC1=C(C(=O)Nc2ccc(C)cc2C)C(c2cc(Br)ccc2F)n2ncc(C(=O)Nc3ccc(C)cc3)c2N1 (stereo not drawn)	11.6µM*	?	nt	nt	nt
Brc1ccc2c(c1)C(c1ccc(N3CCOCC3)cc1)=NNC(c1cccs1)=N2	20.6µM*	?	-4.3%	-28.0	-18.1%

Screens as filed in PubChem.
